Drawing on PubChem BioAssay (Tox21), this text covers Potency and outcome for seven compounds.

Inconclusive results are not listed. Activity calls are given as the source filed them. Unless noted, calls come from the whole dose curve; as a rule, active = well fitted curve in the direction sought with a large enough effect in the repeat runs; inconclusive = weak or mixed curves; inactive = no such curve, though single readings can be large; an effect the other way counts as inactive or inconclusive. Positions of bridges follow the written chain, without caps; N, C: chain ends. Non-standard residues stand in square brackets, D forms with d. Residues, ends and D or L forms follow the SMILES beside them. ξ: configuration not given here. *: point of attachment. d(aThr) = C[C@@H](O)[C@@H](N)C(=O)O; ξThr(3R) = C[C@@H](O)C(N)C(=O)O; X3 = CC[C@@H](C)CCCCC(=O)*; dDab = NCC[C@@H](N)C(=O)O

Experiment [1] can be described thus: qHTS assay to test for compound auto fluorescence at 535 nm (green) in HEK293 cells (AID 720680).
Experiment [2] can be described thus: qHTS assay to test for compound auto fluorescence at 460 nm (blue) in HEK293 cell free culture (AID 720681). The method, boiled down:
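Test compounds were pinned into cell-free culture medium (DMEM with 10% FBS) and fluorescence was read directly at Ex/Em 405/460 nm. Signals were expressed as fluorescence equivalents of triamterene, with DMSO vehicle as control.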

The nature of experiment [3]: qHTS assay to test for compound auto fluorescence at 535 nm (green) in HEK293 cell free culture (AID 720682). Summed up:
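Fluorescein serves as the green reference fluorophore; each compound's intrinsic emission at 535 nm (excitation 485 nm) is reported as an equivalent amount of that dye, measured in serum-containing DMEM without cells.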

Experiment [4] in a line: qHTS assay to test for compound auto fluorescence at 590 nm (red) in HEK293 cell free culture (AID 720683). The method, boiled down: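 Tox21 10K library compounds were pinned into cell-free DMEM with 10% FBS and fluorescence was read at excitation 540 nm. Activity is expressed as Rose Bengal sodium equivalency.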
Experiment [5] in a line: qHTS assay to test for compound auto fluorescence at 590 nm (red) in HepG2 cell free culture (AID 720684). Summed up: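 Ex 540 / Em 590 nm read of compound in cell-free MEM (10% FBS). Rose Bengal sodium reference.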
Experiment [6] can be described thus: qHTS assay to test for compound auto fluorescence at 460 nm (blue) in HepG2 cell free culture (AID 720685). Summed up:
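Cell-free plates of MEM plus 10% FBS received 23 nL compound or DMSO vehicle; blue-channel (405/460 nm) intensity scored against triamterene as reference fluorophore.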

Experiment [7] in a line: qHTS assay to test for compound auto fluorescence at 535 nm (green) in HepG2 cell free culture (AID 720686).
A short description of experiment [8]: qHTS assay to test for compound auto fluorescence at 460 nm (blue) in HepG2 cells (AID 720687). The method, boiled down: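 Cells (2,000/well in MEM with 10% FBS) attached overnight at 37 C, then were exposed to compound or DMSO for 1 hr at 37 C, 5% CO2. Fluorescence read at Ex/Em 405/460 nm, expressed as triamterene-equivalent signal.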
The target in experiment [9] is Glucocorticoid receptor (Homo sapiens) (UniProt P04150). Put plainly: qHTS assay to identify small molecule agonists of the glucocorticoid receptor (GR) signaling pathway (AID 720691; active = well fitted activation curve with a large enough effect in the signal ratio in the repeat runs, not every such curve was filed as active; the % refers to the signal ratio; note: potency is the fitted concentration of half-maximal effect). Conditions: GR-bla HeLa, beta-lactamase reporter ratio, 18 h; activation: at 62.4 µM (top of the series). Summed up:
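Agonist-mode qHTS in HeLa cells stably expressing a glucocorticoid-response-element beta-lactamase reporter. Fluorescence intensity read with FRET substrate (2 h, room temperature) after 18 h compound treatment at 37 C.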

For experiment [10] the target is unchanged. Put plainly: qHTS assay to identify small molecule antagonists of the glucocorticoid receptor (GR) signaling pathway (AID 720692; active = well fitted inhibition curve with a large enough effect in the signal ratio in the repeat runs, not every such curve was filed as active; the % refers to the signal ratio; note: potency is the fitted concentration of half-maximal effect). Summed up: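 Inhibition of dexamethasone-driven (5 nM final) beta-lactamase expression was measured in GRE-reporter HeLa cells over 18 h at 37C. Fluorescence was read after 2 h with the B/G FRET substrate at room temperature.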

Experiment [11] is described as follows: qHTS assay to identify small molecule antagonists of the glucocorticoid receptor (GR) signaling pathway - cell viability counter screen (AID 720693). Note: nearly all actives have a fitted effect of over 55% in size.
A short description of experiment [12]: qHTS assay for identifying genotoxic compounds that show differential cytotoxicity against isogenic chicken DT40 cell lines with known DNA damage response pathways - wild type cell line (AID 743012). Note: nearly all actives have a fitted effect of over 60% in size. Note: potency is the fitted concentration of half-maximal effect. The method, boiled down: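 Viability by ATP luminescence (CellTiter-Glo, 30 min RT) after 40 h compound treatment at 37 C/5% CO2, using 300 parental DNA repair-proficient DT40 cells per well.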

Experiment [13] is described as follows: qHTS assay for identifying genotoxic compounds that show differential cytotoxicity against isogenic chicken DT40 cell lines with known DNA damage response pathways - Rev3 mutant cell line (AID 743014). Note: nearly all actives have a fitted effect of over 55% in size. Note: potency is the fitted concentration of half-maximal effect.
Experiment [14] in a line: qHTS assay for identifying genotoxic compounds that show differential cytotoxicity against isogenic chicken DT40 cell lines with known DNA damage response pathways - Rad54/Ku70 mutant cell line (AID 743015). Note: nearly all actives have a fitted effect of over 60% in size. Note: potency is the fitted concentration of half-maximal effect.
The nature of experiment [15]: qHTS assay to identify small molecule antagonists of the androgen receptor (AR) signaling pathway - cell viability counter screen (AID 743033; note: nearly all actives have a fitted effect of over 45% in size).
A short description of experiment [16]: qHTS assay to identify small molecule antagonists of the androgen receptor (AR) signaling pathway using the MDA cell line - cell viability counter screen (AID 743041; note: nearly all actives have a fitted effect of over 45% in size). The method, boiled down:
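In this qHTS counter assay, fluorescence intensity after CellTiter-Fluor addition indicated viability of MDA-kb2 AR-luc cells given compounds and R1881 for 16 h at 37C.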

The target in experiment [17] is Androgen receptor (Homo sapiens) (UniProt P10275). Put plainly: qHTS assay to identify small molecule antagonists of the androgen receptor (AR) signaling pathway (AID 743035; active = well fitted inhibition curve with a large enough effect in the signal ratio in the repeat runs, not every such curve was filed as active; the % refers to the signal ratio). The method, boiled down:
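Antagonist mode: AR-bla HEK293 cells co-treated with test compounds and agonist R1881 for 16 h at 37C, 5% CO2. Beta-lactamase activity read as FRET fluorescence after 2 h room-temperature substrate loading.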

The target is the same in experiment [18]. Put plainly: qHTS assay to identify small molecule agonists of the androgen receptor (AR) signaling pathway (AID 743036; active = well fitted activation curve with a large enough effect in the signal ratio in the repeat runs, with a control signal flat, not every such curve was filed as active; the % refers to the signal ratio). The method, boiled down: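 Fluorescence from a beta-lactamase FRET substrate served as read-out in AR-UAS-bla GripTite HEK293 cells. Cells were treated with DMSO-dissolved compounds for 16 h at 37C, then with LiveBLAzer B/G substrate for 2 h at room temperature.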

The target is the same in experiment [19]. Put plainly: qHTS assay to identify small molecule agonists of the androgen receptor (AR) signaling pathway using the MDA cell line (AID 743040; note: nearly all actives have a fitted effect of over 20% in size). The method, boiled down: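 Cell-based luciferase reporter: MDA-kb2, MMTV promoter (AR + GR response elements). 16 h compound exposure at 37C; ONE-Glo, 30 min RT, luminescence.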
For experiment [20] the target is unchanged. Put plainly: qHTS assay to identify small molecule antagonists of the androgen receptor (AR) signaling pathway using the MDA cell line (AID 743042; note: nearly all actives have a fitted effect of over 55% in size). Summed up: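 MDA-kb2 cells (human breast carcinoma, stably carrying an MMTV-luciferase reporter responsive to AR and GR) were plated at 3,000 cells/well and preincubated 5 hr at 37C, then given compound plus R1881 agonist for 16 h. ONE-Glo luminescence was read.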

Sequence of Androgen receptor (Homo sapiens) (P10275 whole entry, looked up): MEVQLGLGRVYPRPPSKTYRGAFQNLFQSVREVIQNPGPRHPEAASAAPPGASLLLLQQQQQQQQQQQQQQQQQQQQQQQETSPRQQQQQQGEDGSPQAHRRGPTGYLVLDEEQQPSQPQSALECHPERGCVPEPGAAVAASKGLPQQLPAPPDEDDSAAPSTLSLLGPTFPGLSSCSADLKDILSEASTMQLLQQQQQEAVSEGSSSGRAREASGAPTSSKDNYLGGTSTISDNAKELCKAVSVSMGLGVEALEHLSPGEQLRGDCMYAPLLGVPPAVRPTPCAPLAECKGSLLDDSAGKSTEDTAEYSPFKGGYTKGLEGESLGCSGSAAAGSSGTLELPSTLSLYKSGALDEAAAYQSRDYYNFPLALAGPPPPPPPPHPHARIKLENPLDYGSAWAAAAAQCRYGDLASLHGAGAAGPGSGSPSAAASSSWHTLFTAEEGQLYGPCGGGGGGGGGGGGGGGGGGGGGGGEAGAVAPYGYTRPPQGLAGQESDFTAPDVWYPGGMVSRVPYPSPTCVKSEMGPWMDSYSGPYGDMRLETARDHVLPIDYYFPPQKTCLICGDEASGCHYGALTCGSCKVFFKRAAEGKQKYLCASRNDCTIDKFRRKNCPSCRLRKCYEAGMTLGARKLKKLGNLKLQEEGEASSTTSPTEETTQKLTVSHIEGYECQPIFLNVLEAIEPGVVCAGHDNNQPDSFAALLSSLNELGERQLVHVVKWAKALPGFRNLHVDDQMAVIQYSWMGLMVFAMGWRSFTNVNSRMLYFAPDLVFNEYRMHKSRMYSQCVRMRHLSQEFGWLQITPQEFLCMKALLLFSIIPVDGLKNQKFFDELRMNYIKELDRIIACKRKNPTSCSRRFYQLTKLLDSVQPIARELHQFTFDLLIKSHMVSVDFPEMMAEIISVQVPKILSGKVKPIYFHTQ
Sequence of Glucocorticoid receptor (Homo sapiens) (P04150 whole entry, looked up): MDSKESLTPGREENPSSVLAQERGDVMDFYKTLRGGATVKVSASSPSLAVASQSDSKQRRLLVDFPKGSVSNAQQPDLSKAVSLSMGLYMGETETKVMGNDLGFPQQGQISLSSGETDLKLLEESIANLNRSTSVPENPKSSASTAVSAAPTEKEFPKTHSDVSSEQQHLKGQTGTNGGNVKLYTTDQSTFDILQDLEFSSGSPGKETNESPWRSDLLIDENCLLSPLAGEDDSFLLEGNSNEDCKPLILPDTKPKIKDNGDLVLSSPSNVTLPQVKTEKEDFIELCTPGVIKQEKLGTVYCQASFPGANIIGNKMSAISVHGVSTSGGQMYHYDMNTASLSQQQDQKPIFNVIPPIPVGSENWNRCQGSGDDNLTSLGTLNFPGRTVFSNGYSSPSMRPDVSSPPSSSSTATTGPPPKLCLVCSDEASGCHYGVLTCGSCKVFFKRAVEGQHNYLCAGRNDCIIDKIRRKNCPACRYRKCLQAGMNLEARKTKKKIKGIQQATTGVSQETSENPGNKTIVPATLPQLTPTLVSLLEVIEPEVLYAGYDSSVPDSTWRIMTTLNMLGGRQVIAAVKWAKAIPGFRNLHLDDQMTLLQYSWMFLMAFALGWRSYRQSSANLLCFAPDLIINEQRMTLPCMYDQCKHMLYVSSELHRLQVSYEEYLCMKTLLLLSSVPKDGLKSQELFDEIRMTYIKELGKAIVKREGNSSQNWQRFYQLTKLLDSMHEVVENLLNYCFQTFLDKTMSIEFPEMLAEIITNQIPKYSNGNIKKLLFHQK

Turning to `CC(=O)Oc1c(C)cc(OCC(O)CNC(C)C)c(C)c1C` (stereo not drawn), the Potency result in experiment [1], in [2], in [3], in [4], in experiment [5] and in [7] was “inactive” in each case. Moreover, the Potency entry in experiment [10], in experiment [11], in [12], in [13], in experiment [14] and in experiment [15] was “inactive” throughout. Further, in [16], the Potency entry is “inactive”. The call in experiment [6] and in experiment [8] was inactive. Moreover, in [9], the Potency is 21.3 µM (active).
For `CC(=O)c1ccc2c(c1)N(CCCN1CCN(CCO)CC1)c1ccccc1S2`, the Potency entry in experiment [1], in experiment [2], in experiment [3], in experiment [4], in experiment [5] and in [7] was “inactive” each time. Also, the Potency result in experiment [9], in experiment [10], in experiment [11] and in experiment [16] was “inactive” each time. In addition, the outcome in experiment [6] and in experiment [8] was inactive. Also, the Potency is 13.3 µM (active) in [12], 26.6 µM (active) in experiment [13] and 21.1 µM (active) in experiment [14].
With `OC[C@@H](O)C(O)[C@H](O)CO`, the Potency entry in experiment [1], in experiment [2], in experiment [3], in experiment [4], in experiment [5] and in experiment [7] was “inactive” throughout. Further, the Potency result in experiment [9], in experiment [10], in experiment [11], in experiment [12], in experiment [13] and in [14] was “inactive” in each case. Also, the Potency result in experiment [16] was “inactive”. For the same compound, the compound was classed as inactive in [6] and in experiment [8].
As to `CO/N=C(\C(=O)N[C@@H]1C(=O)N2C(C(=O)O)=C(CSc3nnnn3C)CS[C@H]12)c1csc(N)n1`, the Potency entry in experiment [1], in experiment [2], in experiment [3], in [4], in experiment [5] and in experiment [7] was “inactive” each time. Moreover, the Potency entry in experiment [9], in experiment [10], in experiment [11], in [12], in [13] and in experiment [14] was “inactive” in each case. For the same compound, the Potency entry in [15] and in experiment [16] was “inactive” throughout. Moreover, the result in experiment [6] and in experiment [8] was inactive.
`CC[C@@H](C)CCCCC(=O)N[C@H](CCN)C(=O)N[C@@H](C(=O)N[C@H](CCN)C(=O)N[C@@H]1CCNC(=O)C([C@@H](C)O)NC(=O)[C@@H](CCN)NC(=O)[C@@H](CCN)NC(=O)[C@@H](CC(C)C)NC(=O)[C@@H](Cc2ccccc2)NC(=O)[C@@H](CCN)NC1=O)[C@@H](C)O` (stereo partly drawn) (X3-[dDab][d(aThr)][dDab][dDab][dDab][dF][dL][dDab][dDab][ξThr(3R)]; lactam 4-C): the Potency entry in experiment [1], in experiment [2], in [3], in experiment [4], in experiment [5] and in experiment [7] was “inactive” in each case. For the same compound, the Potency result in experiment [9], in experiment [10], in experiment [11], in [12], in experiment [14] and in [15] was “inactive” in each case. Moreover, the Potency entry in [16] is “inactive”. In addition, the compound was called inactive in [6] and in experiment [8].
As to `OCCN1CCN(CC/C=C2/c3ccccc3Sc3ccc(Cl)cc32)CC1`, the Potency result in [1], in [2], in experiment [3], in experiment [4], in experiment [5] and in [7] was “inactive” in each case. For the same compound, the Potency entry in experiment [9], in [10], in [11], in experiment [17], in [18] and in [19] was “inactive” in each case. For the same compound, the Potency entry in experiment [16] and in experiment [20] was “inactive” throughout. Also, the compound was classed as inactive in experiment [6] and in [8]. For the same compound, the Potency was 9.02 µM (active) in experiment [12], 11.4 µM (active) in experiment [13] and 11.4 µM (active) in [14].
Regarding `Cc1cc(C)c(NC(=O)C[C@H](CC(=O)O)c2cccc3ccccc23)c(C(=O)N2CCC3(CCCC3)CC2)c1`, the Potency entry in [1], in [2], in [3], in experiment [4], in experiment [5] and in experiment [7] was “inactive” each time. Moreover, the Potency result in experiment [9], in experiment [11], in experiment [12], in experiment [14], in experiment [15] and in experiment [18] was “inactive” in each case. The Potency entry in experiment [19] and in experiment [20] was “inactive” in each case. Also, the compound was called inactive in [6] and in experiment [8]. In addition, the Potency in experiment [10] was 10.7 µM (active).
